Laboratory results reported in PubChem BioAssay (EPA / NIEHS).
“And” between values parts separate entries of the source, which are not always exact repeats. Equal values may be shown once. The source holds several records for some structures; these can differ, active in one and inactive in another. The source made the active and inactive calls. The calls were made as follows: active = hit-call score of the fitted dose curve at least 0.9, where 1 is the maximum; inactive = score below 0.9.

Tests used:
[1] = read-out: Urokinase-type plasminogen activator receptor (uPAR), PLAUR (gene 5329); test: BSK_4H_uPAR: BioMAP Diversity Plus: 4H Assay for Urokinase-type plasminogen activator receptor (uPAR) Biomarker Activity (AID 2283030); conditions: primary human endothelial cells (HUVEC); actives raise or lower the signal
Procedure, shortened: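 Chemicals are dosed onto human vascular endothelial primary cells (umbilical vein). After 24 h, uPAR is read by ELISA. Gain or loss of signal is fitted relative to DMSO.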

[2] = read-out: Vascular endothelial growth factor receptor 2 (Homo sapiens) (UniProt P35968); test: BSK_4H_VEGFRII: BioMAP Diversity Plus: 4H Assay for Vascular endothelial growth factor receptor 2 (VEGFR2) Biomarker Activity (AID 2283031); conditions: primary human endothelial cells (HUVEC); actives raise or lower the signal;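 as to AC50: cell-surface VEGFR2 protein level quantified by ELISA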
Procedure, shortened: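 VEGFRII levels on human vascular endothelial primary cells were determined by ELISA at 24 hours post-dosing, with gain- or loss-of-signal fitted against DMSO controls.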

[3] = read-out: Human Leukocyte Antigen - DR isotype (HLADR), HLA-DRA (gene 3122); test: BSK_BE3C_HLADR: BioMAP Diversity Plus: BE3C Assay for Human Leukocyte Antigen - DR isotype (HLADR) Biomarker Activity (AID 2283032); conditions: primary human bronchial epithelial cells; actives raise or lower the signal
Procedure, shortened: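 Human primary bronchial epithelial cells in the BE3C system were exposed to chemicals for 24 h, after which HLA-DR levels were quantified by ELISA. Activity was fitted bidirectionally, gain or loss of signal, against DMSO as negative control and baseline.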

[4] = read-out: Vascular cell adhesion molecule 1 (VCAM1), VCAM1 (gene 7412); test: BSK_4H_VCAM1: BioMAP Diversity Plus: 4H Assay for Vascular cell adhesion molecule 1 (VCAM1) Biomarker Activity (AID 2283033); conditions: primary human endothelial cells (HUVEC); actives raise or lower the signal
Procedure, shortened: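 Primary human umbilical vein endothelial cells were exposed to chemicals for 24 h, after which VCAM-1 was quantified by ELISA. Responses were fitted bidirectionally against DMSO as negative control and activity baseline.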

[5] = read-out: Interferon-gamma inducible Protein 10 (IP10), CXCL10 (gene 3627); test: BSK_BE3C_IP10: BioMAP Diversity Plus: BE3C Assay for Interferon-gamma inducible Protein 10 (IP10) Biomarker Activity (AID 2283034); conditions: primary human bronchial epithelial cells; actives raise or lower the signal
Procedure, shortened: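 Human primary bronchial epithelial cells were exposed to chemicals for 24 hours, after which IP-10 levels were measured by ELISA. Data were fitted bidirectionally against DMSO, which served as the negative control and activity baseline.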

[6] = read-out: Monokine induced gamma interferon (MIG), CXCL9 (gene 4283); test: BSK_BE3C_MIG: BioMAP Diversity Plus: BE3C Assay for Monokine induced gamma interferon (MIG) Biomarker Activity (AID 2283035); conditions: primary human bronchial epithelial cells; actives raise or lower the signal
Procedure, shortened: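 MIG level was determined by ELISA after 24 h chemical treatment of primary human bronchial epithelial cells. Values were fitted bidirectionally with DMSO as the negative control and activity baseline.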

[7] = read-out: Transforming growth factor beta 1 (TGFb1), TGFB1 (gene 7040); test: BSK_BE3C_TGFb1: BioMAP Diversity Plus: BE3C Assay for Transforming growth factor beta 1 (TGFb1) Biomarker Activity (AID 2283036); conditions: primary human bronchial epithelial cells; actives raise or lower the signal
Procedure, shortened: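 Human primary bronchial epithelial cells (BE3C system) were dosed with chemical and TGF-b1 levels measured by ELISA at 24 h. Activity was fitted bidirectionally relative to DMSO negative control as baseline.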

[8] = read-out: Plasminogen activator inhibitor-1 (PAI1), SERPINE1 (gene 5054); test: BSK_BE3C_PAI1: BioMAP Diversity Plus: BE3C Assay for Plasminogen activator inhibitor-1 (PAI1) Biomarker Activity (AID 2283037); conditions: primary human bronchial epithelial cells; actives raise or lower the signal
Procedure, shortened: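 Human primary bronchial epithelial cells were exposed to chemical for 24 h, then PAI-1 was quantified by ELISA. Activity was fitted bidirectionally relative to the DMSO negative control baseline.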

[9] = read-out: urokinase plasminogen activator (uPA), PLAU (gene 5328); test: BSK_BE3C_uPA: BioMAP Diversity Plus: BE3C Assay for urokinase plasminogen activator (uPA) Biomarker Activity (AID 2283038); conditions: primary human bronchial epithelial cells; actives raise or lower the signal
Procedure, shortened: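 Measured by ELISA: uPA from human primary bronchial epithelial cells 24 h after chemical treatment. Values derive from bidirectional curve fitting with DMSO serving as negative control. Total protein by SRB staining in parallel wells flagged overt cytotoxicity.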

[10] = read-out: Urokinase-type plasminogen activator receptor (uPAR), PLAUR (gene 5329); test: BSK_BE3C_uPAR: BioMAP Diversity Plus: BE3C Assay for Urokinase-type plasminogen activator receptor (uPAR) Biomarker Activity (AID 2283039); conditions: primary human bronchial epithelial cells; actives raise or lower the signal
Procedure, shortened: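 Primary human bronchial epithelial cells were dosed with chemical and harvested 24 h later; uPAR was quantified by ELISA. Activity was fitted bidirectionally against DMSO as negative control and baseline.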

[11] = read-out: Interleukin-6 (IL6), IL6 (gene 3569); test: BSK_CASM3C_IL6: BioMAP Diversity Plus: CASM3C Assay for Interleukin-6 (IL6) Biomarker Activity for (AID 2283040); conditions: primary human coronary artery smooth muscle cells; actives raise or lower the signal
[12] = read-out: Tissue plasminogen activator (tPA), PLAT (gene 5327); test: BSK_BE3C_tPA: BioMAP Diversity Plus: BE3C Assay for Tissue plasminogen activator (tPA) Biomarker Activity (AID 2283041); conditions: primary human bronchial epithelial cells; actives raise or lower the signal
Procedure, shortened: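 Human primary bronchial epithelial cells were dosed with chemical and tPA biomarker levels measured by ELISA 24 hours later. Activity was fitted bidirectionally against DMSO as negative control and baseline.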

[13] = read-out: Interleukin-8 (IL8), CXCL8 (gene 3576); test: BSK_CASM3C_IL8: BioMAP Diversity Plus: CASM3C Assay for Interleukin-8 (IL8) Biomarker Activity (AID 2283042); conditions: primary human coronary artery smooth muscle cells; actives raise or lower the signal;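 also: IL-8 protein level quantified by ELISA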
[14] = read-out: Human Leukocyte Antigen - DR isotype (HLADR), HLA-DRA (gene 3122); test: BSK_CASM3C_HLADR: BioMAP Diversity Plus: CASM3C Assay for Human Leukocyte Antigen - DR isotype (HLADR) Biomarker Activity (AID 2283043); conditions: primary human coronary artery smooth muscle cells; actives raise or lower the signal;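 also: cell-surface HLA-DR protein level quantified by ELISA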
[15] = read-out: Macrophage colony-stimulating factor (MCSF), CSF1 (gene 1435); test: BSK_CASM3C_MCSF: BioMAP Diversity Plus: CASM3C Assay for Macrophage colony-stimulating factor (MCSF) Biomarker Activity (AID 2283044); conditions: primary human coronary artery smooth muscle cells; actives raise or lower the signal;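 also: M-CSF protein amount quantified by ELISA after 24 h exposure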
[16] = read-out: Low-density lipoprotein receptor (LDLR), LDLR (gene 3949); test: BSK_CASM3C_LDLR: BioMAP Diversity Plus: CASM3C Assay for Low-density lipoprotein receptor (LDLR) Biomarker Activity (AID 2283045); conditions: primary human coronary artery smooth muscle cells; actives raise or lower the signal;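 also: LDLR protein level on the cell surface quantified by ELISA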
[17] = read-out: Monocyte Chemoattractant Protein-1 (MCP1), CCL2 (gene 6347); test: BSK_CASM3C_MCP1: BioMAP Diversity Plus: CASM3C Assay for Monocyte Chemoattractant Protein-1 (MCP1) Biomarker Activity (AID 2283046); conditions: primary human coronary artery smooth muscle cells; actives raise or lower the signal;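 also: MCP-1 level quantified by ELISA 24 h after dosing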
[18] = BSK_CASM3C_Proliferation: Cell Proliferation Assessment in the BioMAP Diversity Plus: CASM3C Assay (AID 2283047); conditions: primary human coronary artery smooth muscle cells;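 also: sulforhodamine B total protein stain as relative cell number at 560 nm; sub-confluent cells exposed 48 h before staining; fitted both ways against DMSO so gain or loss of cell number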
[19] = read-out: Monokine induced gamma interferon (MIG), CXCL9 (gene 4283); test: BSK_CASM3C_MIG: BioMAP Diversity Plus: CASM3C Assay for Monokine induced gamma interferon (MIG) Biomarker Activity (AID 2283048); conditions: primary human coronary artery smooth muscle cells; actives raise or lower the signal;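 also: MIG protein level measured by ELISA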
[20] = read-out: serum amyloid A (SAA), SAA1 (gene 6288); test: BSK_CASM3C_SAA: BioMAP Diversity Plus: CASM3C Assay for serum amyloid A (SAA) Biomarker Activity (AID 2283049); conditions: primary human coronary artery smooth muscle cells; actives raise or lower the signal;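 also: SAA protein level quantified by ELISA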

Measured: AC50

CCN1CN(CC)CN(CC)C1
inactive: all assays above

C[N+](C)(C)CCCNS(=O)(=O)C(F)(F)C(F)(F)C(F)(F)C(F)(F)C(F)(F)C(F)(F)C(F)(F)C(F)(F)F
active: [3] 54.8 µM | [5] 30 µM and 43.7 µM | [9] 1.1 µM | [12] 17.1 µM and 18.5 µM | [15] 16.8 µM | [16] 19.5 µM and 26.4 µM | [20] 7.89 µM
inactive: [2] | [3] | [4] | [6] | [8] | [9] | [10] | [11] | [13] | [14] | [15] | [17] | [18] | [19] | [20]

CCc1cccc(C)c1N(C(=O)CS(=O)(=O)O)C(C)COC (configuration not stated)
inactive: all assays above

COC(OC)(C(=O)c1ccccc1)c1ccccc1
inactive: all assays above

c1ccc2c(c1)[nH]c1ccccc12
inactive: [1] | [2] | [3] | [4] | [5] | [6] | [7] | [8] | [9] | [10] | [11] | [12] | [13] | [14] | [15] | [16] | [17] | [18] | [19] | [20]
active: [5] 20.1 µM

CCOC(=O)C1=NN(c2ccc(Cl)cc2Cl)C(C)(C(=O)OCC)C1 (configuration not stated)
inactive: all assays above

CCCCCCCO
not listed: [3]
inactive: all other assays above

COc1ccc(C(=O)/C(Br)=C\C(=O)O)cc1
inactive: [2] | [6] | [7] | [8] | [9] | [10] | [12] | [20]
active: [2] 29.8 µM | [3] 26.8 µM and 20 µM | [4] 22.1 µM and 20 µM | [5] 20 µM | [6] 28.8 µM | [7] 8.23 µM | [8] 8.24 µM | [9] 20 µM | [11] 20 µM and 23.2 µM | [12] 4.45 µM | [13] 35.4 µM and 29.1 µM | [14] 6.86 µM and 20.6 µM | [15] 20 µM and 29.7 µM | [16] 13.2 µM and 26.7 µM | [17] 30 µM and 31.1 µM | [18] 4.88 µM and 24.3 µM | [19] 29.2 µM and 31 µM | [20] 11.4 µM

C=CC(=O)NCOCCCC
inactive: all assays above

Oc1c(Cl)cc(Cl)c(Cl)c1Cl
active: [3] 6.25 µM | [4] 20 µM | [5] 20 µM | [8] 7.51 µM | [9] 6.07 µM | [10] 20 µM | [11] 383 nM
not listed: [1]
inactive: all other assays above

CC(c1cc(C(C)(C)C)cc(C(C)(C)C)c1O)c1cc(C(C)(C)C)cc(C(C)(C)C)c1O
inactive: all assays above

C=CCCCCCCCCC=O
inactive: all assays above

C=CC(=O)OCCCCCCCC(C)C
active: [4] 15.7 µM
inactive: all other assays above

CCCCCCCCC(CO)CCCCCC (configuration not stated)
active: [5] 2.01 µM | [8] 1.36 µM
not listed: [1]
inactive: all other assays above

C=CC(=O)OCCCCCCOC(=O)C=C
active: [1] 20 µM | [2] 20 µM | [3] 7.89 µM | [4] 20 µM | [5] 26 µM | [6] 35.7 µM | [10] 11.4 µM | [11] 14200 nM | [13] 10.1 µM | [14] 10.5 µM | [15] 18 µM | [16] 20 µM | [17] 34 µM | [18] 20 µM | [19] 23.3 µM
inactive: [7] | [8] | [9] | [12] | [20]

CCCCCC1=CCCC1=O
not listed: [1]
inactive: all other assays above

CCOC(=O)C1=NOC(c2ccccc2)(c2ccccc2)C1
not listed: [1]
inactive: all other assays above

C=CC(=O)NC(C)(C)C
not listed: [1]
inactive: all other assays above

CCCCCCC=O
active: [18] 0.22 µM
not listed: [1]
inactive: all other assays above

CCCCCCCCCCCC(C)=O
active: [4] 29.6 µM | [5] 20 µM | [15] 35.9 µM | [17] 36.8 µM | [18] 20 µM
inactive: all other assays above

C=C(C)C(=O)OCCCCCCCCCCCC
inactive: all assays above

COc1ccc(C(=O)c2ccccc2)c(O)c1
active: [4] 29.1 µM
inactive: all other assays above

Oc1ccccc1Cc1ccccc1O
inactive: [1] | [2] | [3] | [4] | [5] | [6] | [8] | [9] | [10] | [11] | [13] | [14] | [15] | [16] | [17] | [18] | [19] | [20]
active: [8] 18 µM | [12] 13.4 µM and 10.2 µM
